Compound activity as filed in PubChem.
Compounds with a hit are over-represented: about 0.95% of the library has one in this group of screens.
Rhodamine fluor: rhodamine region autofluorescence | Rhodamine-region fluorescence, 547/598 nm, Tris buffer; active compounds read high | actives 0.05% (n = 59,000) | max dye-equivalent concentration, M | AID 594; in the data active = max dye-equivalent concentration above about 11 nM; inconclusive = between about 1.1 nM and that limit
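Read-out is relative fluorescence at 547 nm excitation and 598 nm emission, expressed as dye-equivalent concentration using rhodamine standards on every plate. Each compound was profiled across a concentration series after 15 min in 100 mM Tris, pH 8.0.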
Texas Red fluor: Texas Red region autofluorescence; Compound fluorescence, Texas Red channel, 547/618 nm; active compounds read high; max dye-equivalent concentration, M; actives 0.06% (n = 59,000); AID 587; in the data active = max dye-equivalent concentration above about 10 nM; inconclusive = between about 1.1 nM and that limit
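Compound titrations in 100 mM Tris pH 8.0 were incubated 15 min at room temperature and read at 547 nm excitation / 618 nm emission. Texas Red six-point standard curve on each plate converted fluorescence to dye-equivalent concentration.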
Fluorescein autfl: compound fluoresces in the fluorescein spectral region | Compound autofluorescence, 480/540 nm, fluorescein-equivalent; active compounds read high | max fluorescein-equivalent concentration, M | actives 0.91% (n = 59,000) | AID 593; in the data active = max fluorescein-equivalent concentration above about 10 nM; inconclusive = between about 1.1 nM and that limit
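Each compound is tested across a concentration series in 100 mM Tris buffer at pH 8.0. After 15 min at room temperature, plates are imaged with 480 nm excitation and 540 nm emission filters, and intensities are converted to fluorescein-equivalent values.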
Resorufin fluor: compounds fluorescent in resorufin spectral region; Compound fluorescence, resorufin region 547/598 nm, buffer; active compounds read high; max dye-equivalent concentration, M; actives 0.04% (n = 59,000); AID 588
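Intrinsic fluorescence profiled in the resorufin window (ex 547 nm, em 598 nm) after 15 min at room temperature in pH 8.0 Tris buffer (100 mM); responses normalized against a six-point resorufin standard series as dye-equivalent concentration.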
A647 autofl: A647 region autofluorescence | Compound fluorescence, A647 channel (570/671 nm), Tris buffer | max dye-equivalent concentration, M | 59,000 tested, under 10 active;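 also: values scaled relative to a standard on each plate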
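Compound fluorescence was measured in 100 mM Tris buffer, pH 8.0, after 15 min at room temperature, using 570 nm excitation and 671 nm emission filters. Signal was normalized to a per-plate Alexa 647 standard curve and expressed as dye-equivalent concentration at each compound concentration.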
A488 autofl: compound fluoresces in the A488 spectral region | compound autofluorescence, A488 spectral region, dye equivalency; Compound Type: qHTS ECL - MLSMR | max dye equivalency, M | actives 0.1% (n = 59,000) | AID 591
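Compound autofluorescence was read in 100 mM Tris pH 8.0 after 15 min at room temperature, ex 480 nm/em 540 nm. Intensities were converted to A488 dye-equivalent concentration using an on-plate six-point A488 standard curve.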
Starred values were filed as active, the others as inactive; i = inactive; ? = inconclusive. Unless noted, no rule for the calls is given here.

SMILES | Rhodamine fluor | Texas Red fluor | Fluorescein autfl | Resorufin fluor | A647 autofl | A488 autofl
COc1cccc(-c2noc(N)c2C#N)c1 | i | ? | ? | i | 2.6e-08 | i
Cc1csc(C(C#N)C(=O)c2ccncc2)n1 (centres undefined) | i | ? | ? | i | 3.5e-08 | i
O=c1oc2c(CN3CCOCC3)c(O)ccc2c2c1CCC2 | i | i | i | i | 6.5e-09 | i
CCOC(=O)Cn1nnnc1CN(Cc1ccccc1)Cc1cc2cc(CC)ccc2[nH]c1=O | i | i | i | i | 1.1e-09 | i
CCOC(=O)c1cc2n(n1)C(C(F)(F)C(F)(F)F)CC(C)N2 (centres undefined) | i | ? | ? | i | 1.8e-09 | i
COc1ccc(C(CCc2ccc(C)o2)NC(=O)Nc2ccc(OC)cc2OC)cc1 (centres undefined) | i | i | i | i | 2e-08 | i
Cc1onc(-c2ccccc2Cl)c1C(=O)NCc1nc(-c2ccccc2)no1 | i | i | ? | i | 3.7e-08 | i
O=c1c(-c2cccs2)nc2cnc(Nc3ccccc3)nc2n1C[C@H]1CCCO1 | i | i | 4.2e-08M* | i | 3.5e-08 | ?
Cn1ncc(N=Cc2c(O)ccc3ccccc23)c1C(=O)N1CCOCC1 | i | i | 1.7e-08M* | i | 1e-09 | i
CC1=C(C)CC(C(=O)N2CCN(Cc3ccccc3)CC2)C(C(=O)O)C1 (centres undefined) | i | i | i | i | 2.7e-08 | i
COc1ccc(Cl)c(NC(=O)Cn2nnc(-c3ccccc3N)n2)c1 | i | i | i | i | 1e-09 | i
Cc1ccc(C)c(S(=O)(=O)C(C#N)c2nc3ccccc3nc2N2CCCC2)c1 (centres undefined) | i | i | 1.1e-08M* | i | 2.1e-08 | i
CN1CCc2c(sc3c2C(=O)NC(/C=C/c2ccco2)N3)C1 (centres undefined) | i | i | 1.3e-08M* | i | 4.3e-08 | i
CCOC(=O)C1CCCN(S(=O)(=O)c2c(C)c(C)cc(C)c2C)C1 (centres undefined) | i | ? | i | i | 1e-08 | i
OCCN(CCO)c1nc(N2CCCCC2)c2nc(N(CCO)CCO)nc(N3CCCCC3)c2n1 | i | i | 6.7e-07M* | i | 3.4e-08 | 2.9e-08M*
CC(=O)[C@@H]1[C@@H]2C(=O)N(c3ccc(F)c(Cl)c3)C(=O)[C@@H]2C2c3ccccc3C=CN21 (some centres undefined) | ? | ? | 3.3e-08M* | ? | 3.5e-08 | ?
O=C1c2ccccc2C(=O)c2c(NC3CCCCC3)ccc(Nc3ccc(S(=O)(=O)O)cc3)c21 | 1.2e-08M* | 6.1e-08M* | ? | ? | 3.3e-08 | i
N#CC1=C(N)SC(N)=C(C#N)C1c1c(Cl)cccc1Cl | i | i | i | i | 8e-09 | i
COc1cccc(Nc2ncc3nc(-c4ccc(Cl)cc4)c(=O)n(C[C@H]4CCCO4)c3n2)c1 | i | i | i | i | 1e-09 | i
CCN1CC=C2C(C#N)=C(N)C(C#N)(C#N)C(c3cc(Cl)ccc3Cl)C2C1 (centres undefined) | i | i | 2.4e-08M* | i | 5.2e-08 | i
COc1ccc(-c2ccc(-c3noc(-c4ccccc4OC)n3)c(OC)n2)cc1 | i | i | 2.8e-08M* | i | 1e-09 | ?
c1cnc(N2CCN(c3nc4ccccc4n4cnnc34)CC2)nc1 | i | i | i | i | 6.2e-09 | i
O=S(=O)(Nc1nc2ccccc2[nH]1)c1ccc(Cl)cc1 | i | i | i | i | 5.8e-08 | i
O=C(O)CCc1ccc(-c2ccccc2)n1-c1cccc(O)c1 | i | i | i | i | 1.4e-08 | i
COc1ccc(C2C(C(C)=O)=C(C)N=c3s/c(=C/c4ccc5c(c4)OCO5)c(=O)n32)cc1 (centres undefined) | i | i | 1.2e-08M* | i | 1.5e-09 | i
SMILES | Rhodamine fluor | Texas Red fluor | Fluorescein autfl | Resorufin fluor | A647 autofl | A488 autofl
CCNc1c2c3c(cccc3n(C)c1=O)C(=O)c1ccccc1-2 | 1.2e-08M* | ? | 2.5e-06M* | ? | 4.2e-09 | 1.4e-07M*
CN(CCO)C(=O)c1cccc2c1-c1ccccc1C2=O | i | i | i | i | 1.2e-08 | i
CCC(=O)c1ccc(OCC(=O)N2CCc3cc(OC)c(OC)cc3C2)cc1 | i | i | ? | i | 5.8e-09 | i
CCOC(=O)c1cnn2c(C(F)(F)F)cc(-c3ccco3)nc12 | i | i | i | i | 1e-09 | i
CCn1c(CSc2nnc(-c3cccnc3)n2-c2ccccc2C)nc2cc(C(=O)O)ccc21 | 2.6e-07M* | 4.2e-07M* | ? | 2.2e-07M* | ? | i
COc1cccc2c1C(=O)c1c(O)c3c(c(O)c1C2=O)C[C@@](O)(C(C)=O)C[C@@H]3O[C@H]1C[C@H](N)[C@H](O)[C@H](C)O1 | 6.4e-08M* | 6.5e-08M* | 2.2e-07M* | 5.9e-08M* | 3.3e-09 | ?
COc1ccc(-c2noc(CCC(=O)NC3CCCCC3)n2)cc1OC | i | i | i | i | 1e-09 | i
CCOC(=O)[C@H](CCc1ccccc1)N[C@@H](C)C(=O)N1[C@H](C(=O)O)C[C@H]2CCC[C@@H]21 | i | i | 1e-08M* | i | 2.6e-08 | i
CCn1cc(C(=O)NCc2ccco2)c(=O)c2cc(S(=O)(=O)N3CCCCCC3)ccc21 | i | i | i | i | 1e-09 | i
CCOC(=O)c1csc(NC(=O)CSc2nnnn2-c2ccc(OCC)cc2)n1 | i | i | 2.3e-08M* | i | 1e-09 | i
CC(=O)N1C(=O)N(C(C)=O)C2C1N(C(C)=O)C(=O)N2C(C)=O (centres undefined) | i | i | i | i | 1e-09 | i
CCCOc1ccc(-c2nnc(-c3ccncc3)o2)cc1 | i | i | ? | i | 5.9e-08 | i
c1ccc(-c2nc3cc(Cc4ccc5oc(-c6ccccn6)nc5c4)ccc3o2)nc1 | i | i | ? | i | 2.7e-08 | i
CCN1C(=S)SC(=O)C1=C1C=C(C)OC(C)=C1 | i | ? | 1.7e-07M* | i | 1e-09 | ?
O=C(Nc1ccc2c(c1)OCCO2)C1CCN(c2cnccn2)CC1 | i | i | i | i | 3.5e-09 | i
CC(=O)[C@@]1(O)Cc2c(O)c3c(c(O)c2[C@H](O[C@H]2C[C@H](N)[C@H](O)[C@H](C)O2)C1)C(=O)c1ccccc1C3=O | 4.2e-08M* | ? | 4.7e-07M* | 2.4e-08M* | 6.7e-08 | 2.4e-08M*
COc1cc(NC(=O)CCN2CCN(c3ccccc3F)CC2)cc(OC)c1 | i | ? | i | i | 2.2e-09 | i
c1ccc([P+](CC[P+](c2ccccc2)(c2ccccc2)c2ccccc2)(c2ccccc2)c2ccccc2)cc1 | i | i | i | i | 1.2e-09 | i
Cc1ccc(-c2c3c(=O)n(C)c(=O)n(C)c3cn2N2CCOCC2)cc1 | i | i | ? | i | 5.9e-09 | i
CN1C(=O)c2cccc(N(C)C)c2C1=O | i | i | ? | i | 2.6e-08 | i
CCOn1c(=O)c(-c2cc3ccccc3o2)[n+]([O-])c2ccccc21 | i | i | 1.3e-07M* | i | 1.4e-08 | ?
O=C1c2ccccc2-c2onc3ccc(NCc4ccco4)c1c23 | 2e-08M* | 1.8e-08M* | 1.2e-06M* | 1.7e-08M* | 1.1e-08 | 5.4e-08M*
COC(=O)CCN(C(=O)c1ccc2c(c1)OCO2)c1ccccn1 | i | i | i | i | 3.4e-09 | i
CCCCNC(=O)C(C#N)c1nc2ccccc2nc1N1CCN(Cc2ccc3c(c2)OCO3)CC1 (centres undefined) | i | i | ? | i | 1e-09 | i
